# Reference: PubChem BioAssay AID540358 (NMMLSC, 2011)
# Hit rate of the full screen: of about 1,100 compounds, about 260 (24%) were called active. Only a sample is shown. A number with no mark means an inactive call.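 How the source made its calls: active means surface receptor percent response at or below 58%, roughly 3 SD from nonfluorescent compounds; inactive means the rest.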
# Target: Beta-2 adrenergic receptor (Homo sapiens) (UniProt P07550)
# Assay: agonist-driven loss of surface beta2AR – cell-based, FAP fluorogen, flow cytometry, single point, cherry pick 1, confirmation (AID 540358)
# Conditions: Am2.2-beta2AR cells, at 10 µM, stronger effect = lower value
# Beta-2 adrenergic receptor (Homo sapiens), sequence (P07550 whole entry, looked up): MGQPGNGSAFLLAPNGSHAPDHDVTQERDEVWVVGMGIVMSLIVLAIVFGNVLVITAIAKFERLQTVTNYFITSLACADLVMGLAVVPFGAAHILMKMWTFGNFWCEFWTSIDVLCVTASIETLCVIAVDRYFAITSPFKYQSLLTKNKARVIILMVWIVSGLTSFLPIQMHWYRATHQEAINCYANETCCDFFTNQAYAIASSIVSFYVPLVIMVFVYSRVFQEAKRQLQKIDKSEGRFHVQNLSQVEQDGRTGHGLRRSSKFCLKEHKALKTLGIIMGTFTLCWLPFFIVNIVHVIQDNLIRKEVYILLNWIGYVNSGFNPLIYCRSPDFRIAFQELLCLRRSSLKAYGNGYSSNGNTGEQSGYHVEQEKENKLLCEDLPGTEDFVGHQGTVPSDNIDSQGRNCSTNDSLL
row,SMILES,percent response (surface receptor)
1,O=C1NC(=O)C(CCc2ccccn2)(Cc2cccc(Cl)c2Cl)C(=O)N1c1ccc(Br)cc1 (stereo not drawn),91.2%
2,CCC(=O)c1ccc(OCC(=O)N2CCN(CC(=O)Nc3ccc(C)cc3)CC2)cc1,10.7% (active)
3,CC(Cc1ccccc1)NCCC(c1ccccc1)c1ccccc1 (stereo not drawn),105%
